From ChEMBL document CHEMBL1857833, “Screening and optimization of specific chemical series against human African Trypanosomiasis (HAT)”
Values joined by “and” are separate entries in the source; they are usually repeats but may differ in a detail not shown here. Identical values can stand only once. In all, about 4,400 compounds went through this assay and about 390 (8.9%) showed an effect of 50% or more. For the sample, strong results were picked, then their nearest neighbours and some compounds at random.

These compounds were tested on Trypanosoma brucei (assay: DNDI: Inhibition of Human African Trypanosomiasis, SBRI 427, in vitro at 2 ug.mL-1).
Assay type: functional
`Cc1ccc(/C(=N/O)NC2CCc3ccccc32)c(Oc2ccc(F)c(Cl)c2)n1` (centres undefined) was tested, and the “% inhibition” value was -22%. For `COC(=O)C1CCN(/C(=N\O)c2cccnc2Oc2ccccc2OC)CC1`, the “% inhibition” value was 15%. With `COc1ccc(CNCc2coc(-c3ccc(F)cc3)n2)cc1OC` the “% inhibition” value was -5%. In the case of `Fc1ccc(-c2nc(CNC34C[C@H]5C[C@@H](C3)C[C@@H](C4)C5)co2)cc1`, the “% inhibition” value is reported as 58%. With `Cc1ccccc1NCc1coc(-c2ccco2)n1` the “% inhibition” value was -2%. With `CC1CCCCN1Cc1coc(-c2ccco2)n1` (centres undefined) the “% inhibition” value was 1%. `COc1cc(-c2nc(CNC(C)c3cccc4ccccc34)co2)cc(OC)c1OC` (centres undefined) was tested, and the “% inhibition” value was -4%. `Cc1ccccc1CN/C(=N\O)c1ccnc(Oc2ccc(F)c(Cl)c2)c1` was tested, and the “% inhibition” value was 14%. With `COc1ccc(CNCc2coc(-c3ccc(C(F)(F)F)cc3)n2)c(OC)c1` the “% inhibition” value was 11%. With `O/N=C(/c1ccc(Oc2cc(Cl)ccc2Cl)nc1)N1CCN(C2CCCC2)CC1` the “% inhibition” value was 22%. With `Cc1nccn1/C(=N\O)c1cccnc1OCC(C)C` the “% inhibition” value was -13%. `CCOC(=O)C1CCCN(Cc2coc(-c3ccccc3Cl)n2)C1` (centres undefined) was tested, and the “% inhibition” value was 4%. With `O/N=C(\NCc1c(F)cccc1F)c1ccnc(Oc2cccc3c2CCCC3)c1` the “% inhibition” value was 37%. With `CCC(CC)CNCc1coc(-c2cccc(F)c2)n1` the “% inhibition” value was 18%. `COc1cccc(-c2nc(CN3CCCCC3)co2)c1` was tested, and the “% inhibition” value was 12%. In the case of `O/N=C(\NCc1c(F)cccc1F)c1cccnc1Oc1c(F)c(F)cc(F)c1F`, the “% inhibition” value is reported as 2%. With `COc1cccc(Oc2ccc(/C(=N/O)NCc3cccs3)cn2)c1` the “% inhibition” value was 2%. `CCc1nccn1Cc1coc(-c2cccc(OC)c2)n1` was tested, and the “% inhibition” value was -9%. For `COc1ccc(Oc2ncccc2/C(=N/O)N(C)Cc2ccco2)cc1`, the “% inhibition” value was -11%. In the case of `CCc1ccc(Oc2ncccc2/C(=N/O)N2CCN(C)CC2)cc1`, the “% inhibition” value is reported as -4%. `Cc1ccc(/C(=N/O)NCCC2CCCN2C)c(OCc2ccccc2)n1` (centres undefined) was tested, and the “% inhibition” value was 22%. `CCOc1ccccc1CN/C(=N\O)c1ccnc(Oc2ccc(F)c(F)c2)c1` was tested, and the “% inhibition” value was 13%. In the case of `Cc1ccc(/C(=N/O)N(C)c2ccccc2)c(OCc2ccccc2F)n1`, the “% inhibition” value is reported as -4%. `O/N=C(\NC1CCCCC1)c1cccnc1OCC(F)(F)F` was tested, and the “% inhibition” value was 71%. With `COc1ccc(-c2nc(CNC[C@@H]3CCCO3)co2)cc1` the “% inhibition” value was 16%. In the case of `Cc1cc(C)cc(CN/C(=N\O)c2cccnc2Oc2ccc(Cl)cc2)c1`, the “% inhibition” value is reported as 31%. `Cc1cn(Cc2coc(-c3ccc(C(F)(F)F)cc3)n2)c(C)n1` was tested, and the “% inhibition” value was 2%. For `Cc1cc(C)cc(CN/C(=N\O)c2ccc(Oc3cc(Cl)ccc3Cl)nc2)c1`, the “% inhibition” value was -11%. `Cc1ccc(-c2nc(CNc3ccccc3C)co2)cc1` was tested, and the “% inhibition” value was -4%. With `COCCN/C(=N\O)c1ccnc(Oc2ccc(C)cc2C)c1` the “% inhibition” value was 6%. In the case of `O/N=C(\NCc1ccncc1)c1ccc(Oc2ccc(Cl)cc2)nc1`, the “% inhibition” value is reported as -11%. For `COCC(C)N/C(=N\O)c1ccnc(Oc2cccc(C(C)C)c2)c1` (centres undefined), the “% inhibition” value was 71%. In the case of `CCCC(CCC)NCc1coc(-c2ccccc2OCC)n1`, the “% inhibition” value is reported as 98%. In the case of `Cc1ccc(Oc2ccc(/C(=N/O)Nc3ccccc3)cn2)c(C)c1`, the “% inhibition” value is reported as 22%. `CC(C)c1ccc(Oc2ncccc2/C(=N/O)N(C)Cc2ccco2)cc1` was tested, and the “% inhibition” value was 75%. With `CN(Cc1ccco1)/C(=N\O)c1cccnc1OCc1ccccc1F` the “% inhibition” value was 5%. In the case of `O/N=C(\NCc1ccccn1)c1cccnc1Oc1cc(Cl)ccc1Cl`, the “% inhibition” value is reported as 0%. In the case of `CCOc1ccccc1-c1nc(CNC2C[C@H]3CC[C@@H]2C3)co1` (some centres undefined), the “% inhibition” value is reported as 28%. For `COc1cc(C)ccc1Oc1nc(C)ccc1/C(=N/O)N1CCCC1`, the “% inhibition” value was 13%. With `O/N=C(/c1ccnc(Oc2ccc(F)c(Cl)c2)c1)N1CCN(c2ccc(F)cc2)CC1` the “% inhibition” value was 34%. In the case of `Cc1ccc(Oc2cc(/C(=N/O)NCC3CC3)ccn2)c2c1CCC2`, the “% inhibition” value is reported as 40%. With `O/N=C(\NC1CCCC1)c1ccnc(Oc2ccc(F)c(Cl)c2)c1` the “% inhibition” value was 96%. `COc1ccc(NCc2coc(-c3ccc(OC)cc3)n2)cc1` was tested, and the “% inhibition” value was 9%. `O/N=C(/c1ccc(Oc2ccc(-n3ccnc3)cc2)nc1)N1CC=CC1` was tested, and the “% inhibition” value was 16%. With `Cc1cccc(Oc2nc(C)ccc2/C(=N/O)NCc2ccccc2)c1` the “% inhibition” value was 6%. In the case of `Brc1ccccc1-c1nc(CNCCCn2ccnc2)co1`, the “% inhibition” value is reported as 2%. `Cc1ccc(N(C)Cc2coc(-c3ccccc3Cl)n2)cc1` was tested, and the “% inhibition” value was -9%. `COCC(C)N/C(=N\O)c1ccc(C)nc1Oc1cccc(F)c1` (centres undefined) was tested, and the “% inhibition” value was 20%. For `O/N=C(\NC1CCCCC1)c1ccnc(Oc2ccc(F)c(F)c2)c1`, the “% inhibition” value was 99%. `CCc1ccc(Oc2ccc(/C(=N/O)N3CCOCC3)cn2)cc1` was tested, and the “% inhibition” value was 3%. In the case of `COc1cccc(-c2nc(CN(CCN(C)C)Cc3ccccc3)co2)c1`, the “% inhibition” value is reported as 23%. `N/C(=N\O)c1ccnc(Oc2cccc3c2CCCC3)c1` was tested, and the “% inhibition” value was 7%. For `Cc1ccc(Oc2ccc(/C(=N/O)NC3CCCC3)cn2)c(C)c1`, the “% inhibition” value was 91%. With `CCOc1ccccc1-c1nc(CNC(C)c2cccc3ccccc23)co1` (centres undefined) the “% inhibition” value was 5% and 9%. In the case of `Cc1cccc(-c2nc(CN3CCN(c4ccc(F)cc4)CC3)co2)c1`, the “% inhibition” value is reported as 18%. For `CSc1ccc(Oc2nc(C)ccc2/C(=N/O)N2C(C)CCC2C)cc1C` (centres undefined), the “% inhibition” value was 23%. In the case of `COc1ccc(Oc2ncccc2/C(=N/O)NCc2ccccc2F)cc1`, the “% inhibition” value is reported as 70%. With `CCc1ccc(Oc2ncccc2/C(=N/O)NCCN(C)C)cc1` the “% inhibition” value was 5%. For `CCOc1ccccc1CN/C(=N\O)c1cccnc1Oc1cc(Cl)ccc1Cl`, the “% inhibition” value was 100%. With `Cc1ccccc1-c1nc(CN(Cc2ccccc2)C(C)C)co1` the “% inhibition” value was 7%. For `Cc1ccc(Oc2ncccc2/C(=N/O)NCc2c(F)cccc2F)cc1`, the “% inhibition” value was 98%. For `Brc1ccccc1-c1nc(CNC2CCc3ccccc32)co1` (centres undefined), the “% inhibition” value was 7%. With `Cc1ccc2cccc(Oc3cc(/C(=N/O)NCc4c(F)cccc4F)ccn3)c2n1` the “% inhibition” value was 17%. With `COc1cccc(Oc2ccc(/C(=N/O)NC3CCN(Cc4ccccc4)C3)cn2)c1` (centres undefined) the “% inhibition” value was -3%. In the case of `O/N=C(/c1ccc(Oc2ccc(Cl)cc2)nc1)n1ccnc1`, the “% inhibition” value is reported as 0%. `CN(/C(=N\O)c1ccc(Oc2cccc3ccccc23)nc1)C1CCCCC1` was tested, and the “% inhibition” value was 25%. With `CC(CNCc1coc(-c2ccccc2Cl)n1)c1ccccc1` (centres undefined) the “% inhibition” value was -5%. In the case of `CCOc1ccccc1CN/C(=N\O)c1cccnc1OCC(C)C`, the “% inhibition” value is reported as 3%. In the case of `CC1(C)[C@H]2CC[C@@H](CNCc3coc(-c4cccc5ccccc45)n3)[C@@H]1C2`, the “% inhibition” value is reported as 73%. For `O/N=C(\NCC1CC1)c1ccc(Oc2cccc3c2CCCC3)nc1`, the “% inhibition” value was 77%. `Cc1ccc(/C(=N/O)NCC(C)(C)C)c(Oc2ccc3ccccc3c2)n1` was tested, and the “% inhibition” value was 96%. In the case of `CN1CCCC1CCNCc1coc(-c2ccc(Br)cc2)n1` (centres undefined), the “% inhibition” value is reported as 97%. For `Fc1ccc(-c2nc(CNCc3ccccc3C(F)(F)F)co2)cc1`, the “% inhibition” value was 18%. For `CC1(C)[C@H]2CC[C@@H](CNCc3coc(-c4ccccc4Cl)n3)[C@@H]1C2`, the “% inhibition” value was 35%. With `CCCCN(C)Cc1coc(-c2cccc3ccccc23)n1` the “% inhibition” value was 16%. For `O/N=C(\NC1CCC1)c1cccnc1Oc1ccccc1OCc1ccccc1`, the “% inhibition” value was 97%. `Cc1ccccc1-c1nc(CNCc2ccccn2)co1` was tested, and the “% inhibition” value was 15%. In the case of `Cc1ccc(/C(=N/O)NCc2ccccc2C)c(Oc2cccc(C(C)C)c2)n1`, the “% inhibition” value is reported as 2%. For `Cc1ccc(Oc2cc(/C(=N/O)NCc3cccs3)ccn2)c2c1CCC2`, the “% inhibition” value was 3%. In the case of `Clc1ccc(-c2nc(CNCc3ccncc3)co2)c(Cl)c1`, the “% inhibition” value is reported as 9%. `CCOc1ccccc1-c1nc(CN2CCN(c3cc(C)nc4ccccc34)CC2)co1` was tested, and the “% inhibition” value was 14%. In the case of `Cc1ccc(/C(=N/O)NC2CC2)c(OCc2ccncc2)n1`, the “% inhibition” value is reported as 19%. For `Cc1ccc(-c2nc(CN3CCN(c4ccc(F)cc4)CC3)co2)cc1`, the “% inhibition” value was 0%. With `COCCN(/C(=N\O)c1ccc(Oc2ccc3oc4ccccc4c3c2)nc1)C(C)C` the “% inhibition” value was 7%. With `CC1(C)[C@H]2CC[C@@H](CNCc3coc(-c4ccc(F)cc4)n3)[C@@H]1C2` the “% inhibition” value was 99%. `O/N=C(\NCc1cccs1)c1cccnc1Oc1ccc2oc3ccccc3c2c1` was tested, and the “% inhibition” value was 75%. In the case of `COCCN(CCOC)Cc1coc(-c2ccc(C(C)(C)C)cc2)n1`, the “% inhibition” value is reported as -1%. `Cc1ccc(Oc2nc(C)ccc2/C(=N/O)NC2CCCC2)c(C)c1` was tested, and the “% inhibition” value was 25%. With `COC(=O)C1CCN(/C(=N\O)c2cccnc2OCC2CCCCC2)CC1` the “% inhibition” value was 6%. `Cc1ccc(/C(=N/O)NC2CCC2)c(Oc2ccc3ccccc3c2)n1` was tested, and the “% inhibition” value was 7%. With `CN(Cc1cccnc1)/C(=N\O)c1ccc(Oc2cc(Cl)ccc2Cl)nc1` the “% inhibition” value was -14%. With `Cc1ccc(-c2nc(CN3CCC(N4CCCC4)CC3)co2)cc1` the “% inhibition” value was 60%. For `Cc1ccc(-c2nc(CNC3CCCCCCC3)co2)cc1`, the “% inhibition” value was 71%. In the case of `CCN(CC)CCNCc1coc(-c2ccc(F)cc2)n1`, the “% inhibition” value is reported as -17%. With `Cc1cccc(Oc2ccc(/C(=N/O)N(C)C3CCCCC3)cn2)c1` the “% inhibition” value was 4%. `COCCN(CCOC)Cc1coc(-c2ccc(O)cc2)n1` was tested, and the “% inhibition” value was 38%. With `Cc1ccc2cccc(Oc3cc(/C(N)=N/O)ccn3)c2n1` the “% inhibition” value was 7%. `Cc1cc(Oc2ccc(/C(=N/O)NCC3CC3)cn2)cc(C(C)C)c1` was tested, and the “% inhibition” value was 97%. `CCc1ccc(Oc2ccc(/C(=N/O)NC3CCCC3)cn2)cc1` was tested, and the “% inhibition” value was 78%. `Cc1ccc(/C(=N/O)NC2CCCC2)c(Oc2ccc(F)cc2)n1` was tested, and the “% inhibition” value was 23%. For `CCOc1ccc(Oc2cc(/C(=N/O)NCC(C)(C)C)ccn2)cc1`, the “% inhibition” value was 43%. For `CC(C)CN/C(=N\O)c1ccc(Oc2ccc3oc4ccccc4c3c2)nc1`, the “% inhibition” value was 11%. `Cc1ccc(Oc2ncccc2/C(=N/O)NC2CCC(C)CC2)c2c1CCC2` (centres undefined) was tested, and the “% inhibition” value was 100%. In the case of `Cc1ccc(/C(=N/O)N2CC=CC2)c(OCc2cccc(F)c2)n1`, the “% inhibition” value is reported as -19%. In the case of `CN(Cc1cccnc1)/C(=N\O)c1ccc(Oc2ccc3ccccc3c2)nc1`, the “% inhibition” value is reported as 9%. For `CCOc1ccccc1CN/C(=N\O)c1cccnc1Oc1ccc(Cl)cc1`, the “% inhibition” value was 87%. `Cc1ccc(Oc2nc(C)ccc2/C(=N/O)NCC(C)(C)C)c(C)c1` was tested, and the “% inhibition” value was 11%. In the case of `Cc1ccc(Oc2nc(C)ccc2/C(=N/O)NCc2c(F)cccc2F)c(C)c1`, the “% inhibition” value is reported as -3%. With `CCCCNCc1coc(-c2ccc(C(C)(C)C)cc2)n1` the “% inhibition” value was 99%. `c1ccc2c(-c3nc(CNCCCN4CCCC4)co3)cccc2c1` was tested, and the “% inhibition” value was 93%. With `Clc1ccccc1-c1nc(CNCc2ccco2)co1` the “% inhibition” value was -7%. `CCOc1cccc(-c2nc(Cn3cnc(-c4ccccc4)c3)co2)c1` was tested, and the “% inhibition” value was 11%. In the case of `CCN(Cc1ccccc1)Cc1coc(-c2cc(OC)c(OC)c(OC)c2)n1`, the “% inhibition” value is reported as -20%. `Brc1ccccc1-c1nc(CNCCN2CCCCC2)co1` was tested, and the “% inhibition” value was -1%. In the case of `CCOc1ccc(-c2nc(CNC3CC(C)CC(C)(C)C3)co2)cc1` (centres undefined), the “% inhibition” value is reported as 99%. For `c1csc(-c2nc(CNC34C[C@H]5C[C@@H](C3)C[C@@H](C4)C5)co2)c1`, the “% inhibition” value was 25%. In the case of `CC(C)COc1ncccc1/C(=N/O)NCC(C)(C)C`, the “% inhibition” value is reported as 95%. For `CCOc1cccc(-c2nc(CNC(CC)c3ccccc3)co2)c1` (centres undefined), the “% inhibition” value was 27%. With `Fc1ccc(-c2nc(CNC3CCc4ccccc43)co2)cc1` (centres undefined) the “% inhibition” value was 28%.
